Compound activity as filed in PubChem BioAssay.
GDH-TPI counter: GDH-TPI coupling enzyme inhibitors, primary screen, artefact control for M. tuberculosis FBA inhibitor project, biochemical, absorbance, full deck | GDH-TPI coupled enzyme counterscreen, NADH absorbance | inhibition, % at 4.8 µM | 1.2% of 360,000 active; in the data active means inhibition above about 30%;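 further: 0% = DMSO wells and 100% = wells lacking the enzyme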
FBA Mtb inh: Mtb FBA enzyme inhibitors, primary screen, biochemical, fluorescence, strain H37Rv | 2.3% of 360,000 active | purified M. tuberculosis FBA, fluorescence read-out | inhibition, % at 1 µM | AID 588726, 2011; in the data active means inhibition above about 27%;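 further: 0% = vehicle and 100% = reference inhibitor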
Target sequence (P9WQA3 whole entry, looked up): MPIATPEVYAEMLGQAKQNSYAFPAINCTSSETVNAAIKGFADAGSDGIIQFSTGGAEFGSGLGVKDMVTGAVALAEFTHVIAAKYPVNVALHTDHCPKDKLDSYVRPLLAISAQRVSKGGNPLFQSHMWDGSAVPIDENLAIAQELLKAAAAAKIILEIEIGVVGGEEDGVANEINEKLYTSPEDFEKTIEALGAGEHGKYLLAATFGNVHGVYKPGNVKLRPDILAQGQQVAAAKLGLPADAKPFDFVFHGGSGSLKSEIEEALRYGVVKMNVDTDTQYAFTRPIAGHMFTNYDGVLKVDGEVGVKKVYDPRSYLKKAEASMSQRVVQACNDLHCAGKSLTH
Mtb UGM inh: M. tuberculosis UGM enzyme inhibitors, primary screen, biochemical, fluorescence polarization, single point; 0.06% of 320,000 active; inhibition, % at 10 µM; purified UGM, fluorescence polarization probe displacement; in the data active means inhibition above about 10%, passing the limit was not always enough; inconclusive means no clear call, values can overlap the other calls
Rv3671c protease: Rv3671c serine protease inhibitors, primary screen, biochemical, fluorescence polarization, M. tuberculosis H37Rv | P9WHR9 | inhibition, % at 5.96 µM | 0.048% of 320,000 active | AID 2606, 2010; in the data active means inhibition above about 38%;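 further: extracellular domain of Rv3671c used as enzyme; 0% = enzyme with DMSO and 100% = no enzyme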
Mtb bLac sens: beta-lactam sensitization of Mtb H37Rv, H37Rv | inhibition, % at 25 µM | M. tuberculosis H37Rv growth with meropenem, percent inhibition | 0.27% of 330,000 active; call rule not given here;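 further: growth measured after seven days incubation then overnight dye step; 0% = bacteria only wells and 100% = bacteria with antibiotic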
RecA intein inh: Mtb RecA intein splicing inhibitors, primary screen, biochemical, fluorescence, HTS | cell-free RecA intein splicing | inhibition, % (test concentration not listed) | 0.75% of 290,000 active; in the data active means inhibition above about 30%; inconclusive means no clear call, values can overlap the other calls;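 further: 0% = vehicle wells and 100% = reference inhibitor control wells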
Numbers without * were called inactive; i = inactive; ? = inconclusive; . = not tested or not shown; + = active, no number. This is a sample that favours compounds with a hit; in the whole collection about 4% have one here.

SMILES	GDH-TPI counter	FBA Mtb inh	Mtb UGM inh	Rv3671c protease	Mtb bLac sens	RecA intein inh
CCOc1ccc(C2=CS/C(=C(\C#N)c3nnc4n3CCCCC4)N2CC)cc1	32*	-1	0	-3	3	.
CC(C)c1cccc(-c2ccc3c(c2)S(=O)(=O)c2cccc(C(=O)O)c2C3=O)c1	31*	-2	-3	-1	-10	.
c1cn(CCCNC2CCCCCCC2)cn1	-8	-6	-4	1	97	-2
O=C(Nc1cc(C(F)(F)F)ccc1N1CCOCC1)C1CCCO1 (stereo unspecified)	-5	2	1	-2	-5	.
CCCN1C2=C(C(=O)CC(C)(C)C2)C(c2ccc(F)cc2)C2=C1c1ccccc1C2=O (stereo unspecified)	2	1	-2	-6	-1	5
C/C(=N\NC(=O)c1ccccc1)c1cc2cc([N+](=O)[O-])ccc2oc1=O	17	-8	5	-2	8	.
COc1ccc(C2Nc3ccccc3C(=O)N2Cc2ccccc2)cc1OC (stereo unspecified)	-1	74*	-5	-6	1	1
Cc1ccc(CNc2nc3ccccc3n3nnnc23)cc1	5	2	-2	7	1	1
CC(=O)c1ccc(N2CCN(C(=S)Nc3ccc(Oc4ccccc4)cc3)CC2)cc1	20	2	0	-4	60	1
CCCCCCOc1ccc(C(=O)n2cnc(N)n2)cc1	-1	2	-5	6	-3	54*
COC(=O)C(NC(=O)c1ccccc1)=C1C=C(C)OC(C)=C1	31*	-3	-1	7	4	0
O=C(/C=C/c1ccccc1)c1ccc2c(c1)OCO2	40*	-5	0	3	62	5
N#Cc1c(C#N)c(-c2ccccc2)n(-c2ccccc2)c1N	-5	27	1	-3	11	2
C=CC[C@@H](CC(=O)NCCO)C(=O)N[C@@H](COC(=O)[C@@H](CC=C)CC(=O)OC(C)(C)C)Cc1c[nH]c2ccccc12	9	0	-4	-6	3	.
COc1ccccc1N1CCN(C2CCCN(C(=O)CCC(=O)N(C)C)C2)CC1 (stereo unspecified)	-14	1	10*	-9	1	-1
Cn1cccc1/C=C1\SC(=S)N(NC(=O)c2ccccc2)C1=O	11	-19	-2	-2	-6	.
CC(=O)c1cccc(CN2CCC(CO)(CCCc3ccccc3)CC2)c1	11	139*	2	1	-3	0
Cc1ccc(-c2ccc(/C=C3\SC(N4CCOCC4)=NC3=O)o2)cc1	2	-9	1	-11	47	-26
CC(O)(c1ccc(F)c(F)c1)c1nc(-c2ccc(S(C)(=O)=O)cc2)cs1 (stereo unspecified)	-5	1	.	.	.	.
C=CCn1c(O)c(/C=N/N2CCCCC2c2cccnc2)c(=O)[nH]c1=S (stereo unspecified)	31*	-2	2	-7	3	-2
NS(=O)(=O)c1ccc(NC(=O)COC(=O)CC2Sc3ccccc3NC2=O)cc1 (stereo unspecified)	4	1	1	8	-2	.
CCS(=O)(=O)c1ccc(O)c(NC(=O)/C=C/c2ccc(Cl)cc2)c1	34*	-3	2	-4	-4	-3
Cc1ccc(-n2nnnc2CCl)cc1	0	1	.	.	.	46*
O=C1CCCN2N=C(SCC(=O)Nc3ccc(F)cc3F)SC2=N1	-2	-1	0	-1	23	-2
O=C1NN(c2ccccc2)C(=O)/C1=C/c1ccc(-c2ccc(C(=O)O)cc2)o1	-1	-2	0	-1	3	-8
SMILES	GDH-TPI counter	FBA Mtb inh	Mtb UGM inh	Rv3671c protease	Mtb bLac sens	RecA intein inh
COc1cccc(C(=O)C2CCCN(C(=O)c3ccccn3)C2)c1 (stereo unspecified)	3	-3	-4	1	9	1
Cc1c(C(c2cccc(O)c2)c2c(C)n(C)n(-c3ccccc3)c2=O)c(=O)n(-c2ccccc2)n1C	10	-1	2	0	4	-1
COc1cc(/C=C/C(=O)c2c(O)cc(C)oc2=O)cc(OC)c1O	34*	-6	-2	1	79	-4
C[C@H]1C(c2ccc(F)cc2)=NN(c2ccccc2)[C@@H]1CO	13	23	.	.	.	.
COc1ccc(/C(C)=N/NC(=O)c2ccc(N(C)C)cc2)cc1	35*	0	2	1	6	-3
COCCCn1c(=N)c(C(=O)NCC2CCCO2)cc2c(=O)n3cccc(C)c3nc21 (stereo unspecified)	2	+	-3	-3	3	-405
O=C(Cc1ccc([N+](=O)[O-])cc1)OCc1c(F)cccc1Cl	3	-3	1	-4	38	-1
Cc1cc(N)ccc1-n1nc2ccccc2n1	17	2	-5	-5	35	4
Cc1nc(NC(=O)/C=C/c2ccc(F)cc2)sc1C(=O)N(C)C	34*	-2	-1	-9	-5	0
O=C(O)C1CC(Br)C(Br)CC1C(=O)O (stereo unspecified)	3	-4	.	.	.	.
CCOCCCn1c(=N)c(C(N)=S)cc2c(=O)n3cccc(C)c3nc21	5	77*	0	0	-1	i
NC(=O)C(C1=CCCCC1)c1ccccc1 (stereo unspecified)	4	1	.	.	.	.
COc1cccc2c1cc1c(=O)n(CC(=O)N3CCCCCC3)nc(C)n12	13	+	1	4	?	4
CCOC(=O)/C(=C/C=C/c1ccccc1)NC(=O)c1ccccc1	30	1	-1	-5	2	2
O=C(Nc1ccc2oc(-c3ccccc3)nc2c1)C1CCCO1 (stereo unspecified)	12	+	1	4	5	-3
CCOC(=O)c1oc2ccc(Br)cc2c1COC(=O)C1=COCCO1	-8	0	-1	6	21	1
O=C(NCc1ccccc1)c1ccc(-c2cn[nH]c2)c2ccoc12	10	32*	.	.	.	.
Cc1cc(S(=O)(=O)ON2C(=O)c3ccccc3C2=O)ccc1F	8	37*	3	7	-5	1
CC1(C)CC(=O)C=C(c2ccc3c(c2)OCO3)C1	33*	4	1	-1	26	-1
C1CCC(Nc2nnnn2C2CCCCC2)CC1	3	1	-1	4	5	-1
